Results: the supplement of paper PMC6555819

Experiments:
Assay in all cases: PBM binding z-score (relative to random genomic background probes); higher = stronger binding; sequences stand for … in GC…GCGATTGACAGCGTAGAATGAAGG
[1] = test system: RARb homodimer (NR concentration 270 nM)
Summary of the method: (§1)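 Ligand-free nuclear receptor dimers were applied to custom Agilent 4×180K protein-binding microarrays whose double-stranded probes carried direct-repeat seeds, single-nucleotide variants, half-site ablations and random human genomic background sequences in 34-nt variable regions. Incubation lasted 1 h. Binding z-scores were computed against the random background probes from regression-normalized fluorescence.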

[2] = test system: RARg:RXRa (NR concentration 270 nM, RXRa partner concentration 90 nM)
Summary of the method: as §1

[3] = test system: RARg homodimer (NR concentration 270 nM)
Summary of the method: as §1

[4] = test system: RXRa DBDmut IVT, anti-RXR (DBD mutation: RXRa K156A/R161A, NR concentration 90 nM)
Summary of the method: as §1

[5] = test system: RXRa homodimer (NR concentration 180 nM)
Summary of the method: as §1

[6] = test system: THRa:RXRa (NR concentration 90 nM, RXRa partner concentration 90 nM)
Summary of the method: as §1

[7] = test system: THRa homodimer (NR concentration 90 nM)
Summary of the method: as §1

[8] = test system: VDR:RXRa (NR concentration 270 nM, RXRa partner concentration 90 nM)
Summary of the method: as §1

[9] = test system: VDR homodimer (NR concentration 270 nM)
Summary of the method: as §1

| Sequence | PBM binding z-score [1] | PBM binding z-score [2] | PBM binding z-score [3] | PBM binding z-score [4] | PBM binding z-score [5] | PBM binding z-score [6] | PBM binding z-score [7] | PBM binding z-score [8] | PBM binding z-score [9] |
| --- | --- | --- | --- | --- | --- | --- | --- | --- | --- |
| TGAATGAGGTTATAAGATCAGTGAACGTTGCAAA | 0.307 | 1.49 | 0.953 | 0.773 | 1.95 | 1.69 | 0.0121 | 1.14 | 0.482 |
| CCTACTGGGCCAAAGGGCATTGATTCCAATGCTC | 1.16 | 1.06 | 0.727 | -0.785 | 0.895 | 0.159 | -0.934 | 0.0732 | -0.17 |
| ATCTCTAGGTAAAGTTCAGTGTAAGATCGATAGA | 2.72 | 2.02 | 2.42 | 1.71 | 1.19 | 1.65 | 0.624 | 2.12 | 2.46 |
| ATATGGAGGTTATCGGGTCATTCAGTTTGCGCAT | 3.56 | 4.27 | 3.28 | 2.19 | 4.9 | 3.71 | 3 | 5.78 | 4.69 |
| ATCTCTAGGGAAGACTCAGTTCAGTGAAGAACGC | 0.462 | -0.132 | -0.0509 | 0.532 | -0.129 | 0.262 | 0.318 | 0.408 | 1.38 |
| ACATACAGGTGATGAAGGTAACTCAGGCTATCAT | 0.492 | 0.787 | 0.615 | 0.27 | 0.874 | 1.16 | 0.135 | 0.555 | 0.174 |
| CCTTACGGGACAAGGTTATAGCACGGGTGGTACG | 1.07 | 1.07 | 0.894 | -0.464 | 1.35 | 1.08 | 0.341 | 0.416 | 0.555 |
| CAAACTAGGTCAAGAGATCAAAGTCCGCTTCCCG | 3.07 | 4.48 | 4.39 | 1.59 | 3.3 | 2.63 | 0.798 | 1.59 | 0.64 |
| TCTCGGAGGACACGAACGTCAGAGCTTTCCAGAG | 0.309 | 0.302 | 0.872 | 0.441 | 0.094 | 1.25 | 0.208 | -0.0912 | -0.356 |
| CGAACTAGGTCAGAACAGGAGAGTGAAGGATGAT | 1.69 | 2.51 | 3.2 | 0.692 | 1.23 | 1.72 | 0.0817 | 0.035 | 0.129 |
| ACTATTAGGTGACTTAGGGCAACCGATACGACGC | 1.39 | 1.18 | 1.29 | 0.234 | 0.903 | 2.76 | 0.89 | 0.474 | -0.344 |
| CGTCCAAGGTCAAGGTCAGTCAAAGAGACTCGAA | 5.15 | 6.95 | 7.59 | 4.09 | 6.7 | 4.16 | 3.61 | 4.84 | 3.55 |
| ACTAGCAGGCCAAGTTTGGTTCACTCAAACAAAG | 0.338 | 0.163 | 0.218 | 0.0733 | -0.193 | 0.405 | -0.294 | 0.34 | 0.338 |
| CTAGCAAGGTGAACAAGGTCGTTGATTACTATTC | 1.77 | 1.68 | 1.5 | 1.25 | 2.1 | 3.18 | 1.45 | 6.05 | 2.32 |
| ACTCGGAGGACAAGGGTCAGAGCTACGCCAGTGA | 3.36 | 3.88 | 3.19 | 0.24 | 2.82 | 2.28 | 0.361 | 1.91 | 1.05 |
| GATACAGGGTCAGCTAGAGGCCACAGTATGGAAA | 3.61 | 7.06 | 5.21 | 0.909 | 4.27 | 3.39 | 0.56 | 3.76 | 0.844 |
| TCATATAGGTAATACAGGTGAAAGTTGGCATCTA | 0.923 | 1.02 | 0.788 | 1.86 | 1.69 | 1.19 | 0.467 | 1.46 | 0.572 |
| ATATATAGGTTATCGGGTCATTCAGTTTGCGCAT | 3.49 | 3.74 | 2.97 | 2.18 | 4.13 | 3.51 | 3.2 | 5.37 | 4.39 |
| CGTCAAAGTGCAAGGTAACGTAACAGAAAGCAGC | 0.846 | 0.771 | 1.24 | 1.21 | 0.508 | 1.08 | 0.0291 | -0.0204 | 0.017 |
| CGTCAAAGTTCAAAGTAACGTAACAGAAAGCAGC | 3.42 | 5.52 | 5.99 | 4.98 | 4.88 | 1.72 | -0.272 | 4.09 | 4.15 |
| GATACAGGGTCAGCTAGAGTCCAGAGTATGGAAA | 3.02 | 5.59 | 4.41 | 1.39 | 4.32 | 2.88 | 0.377 | 4.13 | 1.58 |
| CGTCCAAGGACAGCAGGTCAGTGAAAGCGACGTG | 2.36 | 1.72 | 2.06 | 0.0474 | 0.679 | 2.46 | 0.788 | -0.0699 | -0.264 |
| CCGACTGGGGCAGATAGGTTACCATACCATCCGG | 0.817 | 0.424 | 0.518 | -0.658 | 0.262 | -0.181 | -0.391 | -0.389 | -0.573 |
| TAGCCTAGGTCATGGACCAGTATACCACGCGAAC | 2.8 | 4.03 | 4.21 | 0.316 | 3.56 | 3.18 | 1.13 | 2.13 | 0.57 |
